Outcome and AC50 data for 19 compounds are collected here from PubChem BioAssay (EPA / NIEHS).

Each structure is given as a SMILES string. Active and inactive are the calls of the source. The calls were made as follows: active = hit-call score of the fitted dose curve at least 0.9, where 1 is the maximum; inactive = score below 0.9.

This test is described as follows: CCTE_Simmons_MITO_max_resp_rate: CCTE's HepG2 Seahorse XF Respirometric Screening Assay at Maximal Respiratory State [uncoupled], Simmons Lab (AID 2284002). Conditions: actives raise or lower the signal. The protocol:
CCTE_Simmons_MITO is cell-based, respirometric assay using HepG2 cells and a Seahorse XF Analyzer to measure oxygen consumption rates over four temporal phases spanning a total of 72 minutes: pre-injection (pre-treatment), basal (following test compound injection), maximal (following FCCP uncoupler injection), and inhibited (following rotenone/antimycin A injection)CCTE_Simmons_MITO_max_resp_rate is one of 4 assay components calculated from the CCTE_Simmons_MITO assay. It is designed to make measurements of maximal respiration using a form of respirometric reporter, as detected with […] signals by Seahorse XF96 technology. Data from the assay component CCTE_Simmons_MITO_max_resp_rate was analyzed at the endpoint, CCTE_Simmons_MITO_max_resp_rate_OCR, with bidirectional fitting relative to DMSO as the negative control and baseline of activity. Using a type of respirometric reporter, measures of maximal respiration for gain or loss-of-signal activity can be used to understand cellular oxygen consumption as it relates to cellular respiration. To generalize the intended target to other relatable targets, this assay endpoint is annotated to the mitochondria intended target family, where the subfamily is respiration.
Test chemicals were administered as a titrated series of 7 concentrations from 125 nM up to 100 uM [final] prior to kinetic endpoint detection at 6 minute intervals [3 min mix followed by 3 minutes measure] for 72 minutes. Three biological replicates of technical singles were run for every chemical concentration tested. Dimethylsulfoxide [DMSO] was used as the vehicle control. The electron transport chain inhibitor fenpyroximate was used as the positive control for decreased basal respiration and was administered as a titrated series of 6 concentrations from 250 nM up to 2.75 uM [final] with technical triplicates for the top concentration only. The uncoupler 2,4-dintirophenol was used as the positive control for increased basal respiration and was administered as a titrated series of 6 concentrations from 938 nM up to 40 uM [final] with technical triplicates for the top concentration only. A Seahorse XF Analzyer is required to measure the response.
With `CCNc1nc(NC(C)C)nc(SC)n1`, the result was inactive.
Same read-out and setting: under `C[C@]12CCC(=O)C=C1CC[C@@H]1[C@@H]2CC[C@@]2(C)[C@H]1CC[C@]2(C)O` stands “inactive”.
`Oc1ccc(C(c2ccc(O)cc2)(C(F)(F)F)C(F)(F)F)cc1`: the AC50 – broadly, the concentration giving half of the maximal activity seen – is 21.6 µM (active).
With `CCCCCCCCCC[N+](C)(C)CCCCCCCCCC`, the AC50 was 26.4 µM (active).
Take `O=C(O)C(F)(F)C(F)(F)C(F)(F)C(F)(F)C(F)(F)C(F)(F)C(F)(F)C(F)(F)C(F)(F)F`: the compound was classed as inactive.
For the compound `CO/C=C(/C(=O)OC)c1ccccc1COc1cccc(C(F)(F)F)n1`, the AC50 is 1.3 µM (active).
On to `NS(=O)(=O)C(F)(F)C(F)(F)C(F)(F)C(F)(F)C(F)(F)C(F)(F)C(F)(F)C(F)(F)F`, for which the result was inactive.
Consider `CC(C)(O)C(=O)Nc1ccc([N+](=O)[O-])c(C(F)(F)F)c1`, for which the AC50 was 50 µM (active).
For the compound `CCC(C)c1cc([N+](=O)[O-])cc([N+](=O)[O-])c1O` (centres undefined), the AC50 is 16 µM (active).
Take `CC(c1ccc(O)cc1)(c1ccc(O)cc1)c1ccc(O)cc1`: the outcome was inactive.
In the case of `Oc1c(Cl)c(Cl)c(Cl)c(Cl)c1Cl`, the AC50 was 16.2 µM (active).
Regarding `C[C@]12CCC(=O)C=C1CC[C@@H]1[C@@H]2CC[C@]2(C)C(=O)CC[C@@H]12`, the outcome was inactive.
`COc1ccc(O)c(C(C)(C)C)c1`: the compound was classed as inactive.
As to `CCSC(=O)N(CC)C1CCCCC1`, the call was inactive.
Turning to `CCC(C)(c1ccc(O)cc1)c1ccc(O)cc1`, the AC50 is 25.9 µM (active).
Take `CC(C)(c1ccccc1)c1ccc(O)cc1`: the AC50 was 37.7 µM (active).
Consider `O=C(O)C(F)(F)C(F)(F)C(F)(F)C(F)(F)C(F)(F)C(F)(F)C(F)(F)C(F)(F)F`, for which the compound was classed as inactive.
As for `CCC(=O)O[C@H]1CC[C@H]2[C@@H]3CCC4=CC(=O)CC[C@]4(C)[C@H]3CC[C@]12C`, the outcome was inactive.
The same measure, in the same setting: to `N#Cc1ccc(N(CC(N)=O)CC(F)(F)F)cc1C(F)(F)F` belongs “inactive”.
